For assay [1], the system named is Jurkat. In words: mean cell size (FSC-A) relative to DMSO control (fraction of control); higher = larger cells. The settings on record: 48 h. The method in brief: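 Jurkat cells at 600 cells/µl were incubated for 1 h and then treated for 48h with the Enzo Screen-Well FDA Approved Drug Library v2.0 at 25µM, with DMSO at 0.9% (v/v) final. Compounds that reduced counts below 20% of controls were retested in 10-fold dilutions down to 25nM. Cell count and mean cell size, taken as forward scatter area, were measured by flow cytometry relative to solvent-only controls. Each plate carried 6-12 controls, and values are means of 3 biological replicates.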

Assay [2] concerns Jurkat. In words: cell count relative to DMSO control (fraction of control); higher = more cells (less growth inhibition). Particulars: 48 h.

Molecules are shown by their SMILES. Counter-ions that a name gives are not always drawn. ± gives the standard deviation.

On to `CNCCCC1c2ccccc2C=Cc2ccccc21` [Protriptyline·HCl] (concentration: 25 µM), for which, in the assay on Jurkat [1], the mean cell size was determined as 1.05 ± 0.019. In the assay with Jurkat [2], this compound displayed a cell count of 0.821 ± 0.056.
The corresponding values for `NS(=O)(=O)c1cc2c(cc1Cl)NCNS2(=O)=O` [Hydrochlorothiazide] (concentration: 25 µM) are 0.901 ± 0.044 and 0.411 ± 0.088.
Compound `CC(C)(C)NCC(O)COc1cccc2c1CC(O)C(O)C2` (stereo not given) [Nadolol] (concentration: 25 µM) registered a mean cell size with Jurkat [1] of 0.928 ± 0.041. In the assay with Jurkat [2], the cell count amounted to 0.487 ± 0.059.
For `C[N+]1(C)[C@@H]2CC[C@H]1C[C@@H](OC(=O)C(O)c1ccccc1)C2` (stereo not given in full) [Homatropine Methylbromide] (concentration: 25 µM), in the assay with Jurkat [1], the mean cell size amounted to 0.9418 ± 0.0067. In the assay with Jurkat [2], this compound returned a cell count of 0.565 ± 0.018.
The corresponding values for `CN(C)c1cc(NC(=O)CNC(C)(C)C)c(O)c2c1C[C@H]1C[C@H]3[C@H](N(C)C)C(=O)C(C(N)=O)=C(O)[C@@]3(O)C(=O)C1=C2O` [Tigecycline] (concentration: 25 µM) are 1.01 ± 0.051 and 0.784 ± 0.06.
Regarding `C[C@]12CC[C@@H]3c4ccc(O)cc4CC[C@H]3[C@@H]1CC[C@@H]2O` [Estradiol] (concentration: 25 µM), the mean cell size with Jurkat [1] came out at 0.892 ± 0.026. In the assay with Jurkat [2], this compound came in with a cell count of 0.711 ± 0.1.
For `CC(C)N1CCN(c2ccc(OCC3COC(Cn4cncn4)(c4ccc(Cl)cc4Cl)O3)cc2)CC1` (stereo not given) [Terconazole] (concentration: 25 µM), the mean cell size with Jurkat [1] turned out to be 0.891 ± 0.017. In the assay on Jurkat [2], this compound displayed a cell count of 0.299 ± 0.11.
In the same order, the values of `CC(C)NCC(O)COc1ccc(CCOCC2CC2)cc1` (stereo not given) [Betaxolol·HCl] (concentration: 25 µM) are 1.01 ± 0.038 and 0.95 ± 0.17.
In the same order, the values of `C#Cc1cccc(Nc2ncnc3cc(OCCOC)c(OCCOC)cc23)c1` [Erlotinib] (concentration: 25 µM) are 0.838 ± 0.026 and 0.666 ± 0.04.
In the same order, the values of `NCCS` [Cysteamine·HCl] (concentration: 25 µM) are 0.957 ± 0.034 and 0.513 ± 0.13.
Regarding `CN(C)CCCC1(c2ccc(F)cc2)OCc2cc(C#N)ccc21` (stereo not given) [Citalopram·HBr] (concentration: 25 µM), the mean cell size with Jurkat [1] was found to be 0.951 ± 0.031. This compound came in with a cell count in the assay on Jurkat [2] of 1.15 ± 0.039.
In the same order, the values of `CN1C(C(=O)Nc2ccccn2)=C(O)c2ccccc2S1(=O)=O` [Piroxicam] (concentration: 25 µM) are 0.9597 ± 0.0066 and 0.738 ± 0.07.
In the same order, the values of `Clc1ccc2c(c1)C(N1CCNCC1)=Nc1ccccc1O2` [Amoxapine] (concentration: 25 µM) are 1.03 ± 0.013 and 0.538 ± 0.073.
For `COc1ccc(CC(C)NCC(O)c2ccc(O)c(NC=O)c2)cc1` (stereo not given) [Formoterol] (concentration: 25 µM), in the assay with Jurkat [1], the mean cell size amounted to 0.992 ± 0.033. In addition, the cell count with Jurkat [2] was determined as 0.808 ± 0.044.
`CCN(CC)C(=O)/C(C#N)=C/c1cc(O)c(O)c([N+](=O)[O-])c1` [Entacapone] (concentration: 25 µM): the mean cell size in the assay on Jurkat [1] was found to be 1.06 ± 0.055. Besides, the cell count with Jurkat [2] stood at 0.519 ± 0.059.
Turning to `CC[C@]1(O)C[C@H]2CN(CCc3c([nH]c4ccccc34)[C@@](C(=O)OC)(c3cc4c(cc3OC)N(C=O)[C@H]3[C@@](O)(C(=O)OC)[C@H](OC(C)=O)[C@]5(CC)C=CCN6CC[C@]43[C@@H]65)C2)C1` [Vincristine Sulfate] (concentration: 25 nM), in the assay on Jurkat [1], the mean cell size worked out at 0.985 ± 0.011. Besides, the cell count in the assay on Jurkat [2] was found to be 0.083 ± 0.066.
In turn, `OCCN(CCO)c1nc(N2CCCCC2)c2nc(N(CCO)CCO)nc(N3CCCCC3)c2n1` [Dipyridamole] (concentration: 25 µM) came in with a mean cell size in the assay on Jurkat [1] of 0.9538 ± 0.0084. In the assay on Jurkat [2], the cell count came to 0.652 ± 0.1.
In turn, `CN(C)CCOC(c1ccccc1)c1ccccc1` [Diphenhydramine·HCl] (concentration: 25 µM) came in with a mean cell size in the assay on Jurkat [1] of 0.967 ± 0.017. In the assay on Jurkat [2], the cell count was determined as 0.987 ± 0.042.
In turn, `CC(C)Cn1cnc2c(N)nc3ccccc3c21` [Imiquimod] (concentration: 25 µM) displayed a mean cell size in the assay on Jurkat [1] of 0.936 ± 0.018. Further, the cell count in the assay with Jurkat [2] was 0.44 ± 0.15.
In the same order, the values of `CN(C)C(=N)NC(=N)N` [Metformin·HCl] (concentration: 25 µM) are 0.954 ± 0.067 and 0.66 ± 0.18.
The corresponding values for `C[C@H](Cn1cnc2c(N)ncnc21)OCP(=O)(O)O` [Tenofovir] (concentration: 2.5 µM) are 0.997 ± 0.14 and 0.894 ± 0.016.
The corresponding values for `Cc1ccc(O)c([C@H](CCN(C(C)C)C(C)C)c2ccccc2)c1` [Tolterodine Tartrate] (concentration: 25 µM) are 0.935 ± 0.022 and 1.14 ± 0.059.
`Clc1ccc(CO/N=C(\Cn2ccnc2)c2ccc(Cl)cc2Cl)c(Cl)c1` [Oxiconazole Nitrate] (concentration: 25 µM) had a mean cell size in the assay on Jurkat [1] of 0.933 ± 0.016. In addition, in the assay with Jurkat [2], the cell count worked out at 0.87 ± 0.18.
Compound `CCCCCOc1ccc(-c2cc(-c3ccc(C(=O)N[C@H]4C[C@@H](O)[C@@H](O)NC(=O)[C@@H]5[C@@H](O)[C@@H](C)CN5C(=O)[C@H]([C@H](O)CC(N)=O)NC(=O)[C@H]([C@H](O)[C@@H](O)c5ccc(O)c(OS(=O)(=O)O)c5)NC(=O)[C@@H]5C[C@@H](O)CN5C(=O)[C@H]([C@@H](C)O)NC4=O)cc3)no2)cc1` [Micafungin] (concentration: 25 µM) showed a mean cell size with Jurkat [1] of 0.993 ± 0.031. For the same compound, in the assay on Jurkat [2], the cell count came out at 0.52 ± 0.081.
In the assay with Jurkat [1], `O=C(NCC1CCCCN1)c1cc(OCC(F)(F)F)ccc1OCC(F)(F)F` (stereo not given) [Flecainide Acetate] (concentration: 25 µM) returned a mean cell size of 0.97 ± 0.014. Besides, the cell count with Jurkat [2] was found to be 0.725 ± 0.033.

The values are drawn from the supplement of paper PMC4709259.
